Reference: publication PMC9838217, “Structure of SALL4 zinc finger domain reveals link between AT-rich DNA binding and Okihiro syndrome”
Positions count from the first letter of the chain named.

Assays:
[1] = target: T1, SALL4 ZFC4 R900W (HT-SELEX) (Mus musculus, UniProt Q8BX22 870-940, R900W); assay: HT-SELEX; high values mean tight binding; conditions: protein: recombinant; vector His6-GST; dsDNA, one strand shown
T1 sequence: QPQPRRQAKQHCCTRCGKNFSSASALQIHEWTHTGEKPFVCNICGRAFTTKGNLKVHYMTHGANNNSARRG
Procedure, shortened: (§1)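 Each canonical k-mer's binding signal is its read fraction expressed as fold change over the initial random library. Reads came from MiSeq sequencing, scanned for 6-mers, after up to 6 triplicate cycles in which purified recombinant mouse SALL4 zinc finger cluster 4 (residues 870–940, 1 µg) bound library DNA (1.5 µg first cycle, 200 ng later) in 100 µl of 10 mM Tris–HCl pH 7.5, 50 mM NaCl, poly(dI-dC), DTT for 10 min at room temperature. Complexes were then Ni2+ bead-captured, washed, PCR-amplified and reselected.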

[2] = target: T2, SALL4 ZFC4 G921D (HT-SELEX) (Mus musculus, UniProt Q8BX22 870-940, G921D); assay: HT-SELEX; high values mean tight binding; conditions: protein: recombinant; vector His6-GST; dsDNA, one strand shown
T2 sequence: T1 sequence with W31R, G52D
Procedure, shortened: as §1

| Sequence | binding signal [1] | binding signal [2] |
| --- | --- | --- |
| AACGCC | 0.242 ± 0.0243 fold-change vs cycle 0 | 0.377 ± 0.0751 fold-change vs cycle 0 |
| GCGTCC | 0.152 ± 0.014 fold-change vs cycle 0 | 0.258 ± 0.0705 fold-change vs cycle 0 |
| CACGGC | 0.114 ± 0.0156 fold-change vs cycle 0 | 0.228 ± 0.0664 fold-change vs cycle 0 |
| ATGCGG | 0.275 ± 0.0176 fold-change vs cycle 0 | 0.409 ± 0.0549 fold-change vs cycle 0 |
| ACGGCT | 0.272 ± 0.0156 fold-change vs cycle 0 | 0.399 ± 0.0636 fold-change vs cycle 0 |
| AGCCAC | 0.315 ± 0.0294 fold-change vs cycle 0 | 0.473 ± 0.0855 fold-change vs cycle 0 |
| TCGTAA | 1.29 ± 0.0564 fold-change vs cycle 0 | 1.25 ± 0.113 fold-change vs cycle 0 |
| AAGCGC | 0.162 ± 0.0133 fold-change vs cycle 0 | 0.302 ± 0.0877 fold-change vs cycle 0 |
| GTCCGA | 0.371 ± 0.00646 fold-change vs cycle 0 | 0.506 ± 0.055 fold-change vs cycle 0 |
| GCACCC | 0.1961 ± 0.000728 fold-change vs cycle 0 | 0.322 ± 0.0644 fold-change vs cycle 0 |
| CGTGGC | 0.125 ± 0.0124 fold-change vs cycle 0 | 0.24 ± 0.0653 fold-change vs cycle 0 |
| GCGAAC | 0.281 ± 0.0107 fold-change vs cycle 0 | 0.417 ± 0.0584 fold-change vs cycle 0 |
| ATGCGC | 0.153 ± 0.00714 fold-change vs cycle 0 | 0.28 ± 0.0818 fold-change vs cycle 0 |
| ACGCGT | 0.28 ± 0.0448 fold-change vs cycle 0 | 0.366 ± 0.0637 fold-change vs cycle 0 |
| CGGCTC | 0.124 ± 0.00754 fold-change vs cycle 0 | 0.242 ± 0.0735 fold-change vs cycle 0 |
| CCAGCG | 0.131 ± 0.0133 fold-change vs cycle 0 | 0.245 ± 0.0689 fold-change vs cycle 0 |
| TGGCCA | 0.236 ± 0.00832 fold-change vs cycle 0 | 0.386 ± 0.0718 fold-change vs cycle 0 |
| GCACGC | 0.0991 ± 0.0124 fold-change vs cycle 0 | 0.21 ± 0.063 fold-change vs cycle 0 |
| AGACGC | 0.274 ± 0.0116 fold-change vs cycle 0 | 0.405 ± 0.0774 fold-change vs cycle 0 |
| CGGGAC | 0.202 ± 0.00689 fold-change vs cycle 0 | 0.33 ± 0.0639 fold-change vs cycle 0 |
